A selection: hits, their analogues and other compounds. The true share with any hit is near 1.2%.
SRC1 inh: inhibits human SRC1 coactivator | Q15788 | HEK293 GAL4-SRC1 luciferase reporter, luminescence | inhibition, % at 3.6 µM | actives 0.12% (n = 360,000);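 active = inhibition above the campaign mean plus 3 SD, with each screening campaign given its own cutoff, cut at about 60% in these data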;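 note: 0% = DMSO treated cells and 100% = gossypol at 36 µM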
Shn3 3UTR inh: Schnurri-3 reporter inhibition in Clone20 osteoblasts | Clone20 osteoblast Shn3 3'UTR firefly luciferase, 24 h | inhibition, % at 12.5 µM | actives 0.52% (n = 360,000) | AID 588674;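 active = mean inhibition of at least 75% with every replicate also reaching 75%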;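 note: 0% = median of neutral control wells and 100% = pilot-screen positive control compound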
NR5A2 inv ag: inverse agonists of human LRH-1 (NR5A2); HEK293T StAR-luciferase reporter, LRH-1 transfected, 24 h; inhibition, % at 3.6 µM; actives 0.13% (n = 360,000); AID 602396;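 active = inhibition above the mean inhibition of all tested compounds plus 3 SD, cut at about 73% in these data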;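 note: 0% = DMSO wells and 100% = reporter-only cells lacking LRH-1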
NCOA2 inhibitor: human SRC2 (NCOA2) inhibition; inhibition, % at 9 µM; AID 651957; HEK293 GAL4-SRC2 luciferase reporter, luminescence; Q15596; actives 0.17% (n = 370,000);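 active = inhibition above the mean inhibition of all tested compounds plus 3 SD, set per campaign, cut at about 52% in these data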;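 note: 0% = DMSO treated cells and 100% = cells given Gossypol at 36 µM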
NCOA3 inh: human NCOA3 inhibition | HEK293 GAL4-SRC3 luciferase reporter, luminescence | Q9Y6Q9 | AID 588352 | inhibition, % at 3.6 µM | actives 0.17% (n = 360,000);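 active = inhibition above a per-campaign cutoff, the mean of all compounds plus 3 SD, cut at about 60% in these data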;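 note: 0% = DMSO-treated cells and 100% = gossypol-treated cells at 36 µM; higher means less SRC3-driven luciferase light from the GAL4 reporter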
EBV LMP1 NFkB: inhibitors of Epstein-Barr LMP1-induced NF-kappaB reporter | LMP1-induced NF-kappaB luciferase reporter cells, luminescence | inhibition, % at 12.5 µM | actives 0.69% (n = 350,000); in the data active = inhibition above about 41%;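 note: 0% = neutral control wells and 100% = reference inhibitor control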
Starred values were filed as active, the others as inactive; i = inactive; . = no result given.

SMILES	SRC1 inh	Shn3 3UTR inh	NR5A2 inv ag	NCOA2 inhibitor	NCOA3 inh	EBV LMP1 NFkB
CN(c1ncnc(N)c1[N+](=O)[O-])C1CCCCC1	71*	9	51	57*	63*	38
COc1ccccc1CCn1cnc(-c2ccc(OC)c(OC)c2)c1CC(C)C	.	.	.	24	.	.
CCCCNC[C@@]12CO[C@H](c3ccc(Cl)cc3)N1[C@@H](c1ccc(Cl)cc1)SC2	.	.	.	2	.	.
O=C(COC(=O)c1ccc(Sc2ncn[nH]2)c([N+](=O)[O-])c1)Nc1cccc(Cl)c1F	.	.	.	-4	.	.
CC(CCN1CCC(C(O)(c2ccccc2)c2ccccc2)CC1)Oc1ccccc1C#N (stereo unspecified)	.	.	.	-6	.	.
O=c1c(Br)c(Br)cnn1-c1ccccc1	-87	98*	-18	-60	-43	2
C[C@@H]1CN(c2ccc(N3CCN(C(=O)OC(C)(C)C)C[C@@H]3C)cc2C#N)CCN1Cc1ccccc1	.	.	.	29	.	.
COC1=C[C@H](C(=O)NCc2ccccn2)[C@H](C)[C@@H](c2ccccc2)CC1=O	.	.	.	21	.	.
O=C(CCl)Nc1cn(-c2ccccc2)nc1-c1ccc(F)cc1	-18	96*	9	33	-3	-11
CN1CCN(C(c2ccc(F)cc2)c2ccc3cccnc3c2O)CC1 (stereo unspecified)	18	27	-8	.	4	-11
CC(=O)c1c(C)[nH]c(C(=O)Nc2nc(C)cs2)c1C	-20	49	-70	11	-22	71*
O=C(Nc1ccc(NC(=O)c2ccco2)cc1)c1ccco1	-57	-86	-87	-82	-39	-8
CCOc1cc(/C=C2\C(=O)ON=C2C)ccc1OCc1ccccc1	-22	91*	17	0	13	6
CC(C)(C)c1ccc(-c2cc(N)n[nH]2)cc1	14	33	-29	55*	14	13
COC(=O)[C@]12C[C@H](CC(=O)N3CCC(c4ccccc4)CC3)C(=O)N(CCc3ccc(OC)c(OC)c3)C1=C[C@H](COCc1ccccc1)O[C@@H]2C	.	.	.	-2	.	.
COC(=O)C1CN(Cc2ccc(OC)cc2)CCS(=O)(=O)N1Cc1cn(Cc2ccc(C)cc2)nn1 (stereo unspecified)	.	.	.	-12	.	.
CC(C)C[C@H](NC(=O)c1ccc(Cl)cc1Cl)C(=O)N1CCC[C@H]1C(=O)NCc1ccccc1	.	.	.	-1	.	.
O=C(N1CCOCC1)N1CCN(S(=O)(=O)c2ccc(Cl)cc2)C1	-1	14	-2	6	-3	44*
CCCc1ccc(-c2ccc(F)c(N)c2)nc1	-32	21	-56	24	-11	69*
CC(=O)Nc1ccc(NC(=O)C(c2ccccc2)c2ccccc2)cc1	4	-12	-9	14	-5	54*
COc1ccc(-c2csc3ncnc(Sc4nnnn4C)c23)cc1	10	19	33	27	20	87*
COc1cccc2c1C(=O)c1c(O)c3c(c(O)c1C2=O)C[C@@](O)(C(C)=O)C[C@@H]3O[C@H]1C[C@H](N)[C@H](O)[C@H](C)O1	6	96*	99*	27	82*	91*
COc1ccc(N2C(=O)c3n[nH]c(C(C)C)c3C2c2ccc(C)cc2)cc1 (stereo unspecified)	.	.	.	-12	.	.
O=C(CNc1cccc2ccccc12)N/N=C/C(Br)=C/c1ccccc1	-47	91*	-22	-14	-16	-7
CCCCCCCCCCC[N+](C)(C)CC/C=C1/c2ccccc2Sc2ccc(Cl)cc21	-2	92*	-13	.	-5	11
CCOC(=O)C1(Cc2ccccc2)CCN(Cc2ccc(C(F)(F)F)cc2)CC1	.	.	.	-8	.	.
CC(C)OC(=O)c1ccc(NCc2cc(O)ccc2O)cc1	-65	95*	-18	60*	-13	-6
O=C(Nc1ccc(-c2nc3ccccc3o2)cc1)C1CCCO1 (stereo unspecified)	-109	-16	-94	-17	-75	-11
Brc1cccc(CSc2nnc(-c3ccncc3)o2)c1	41	16	-7	38	54	71*
CCN1Cc2nnn(Cc3ccccc3)c2-c2cc(F)ccc2S1(=O)=O	.	.	.	10	.	.

High-throughput results deposited in PubChem BioAssay by several laboratories.
